In PubChem BioAssay AID1259245 (Vanderbilt High Throughput Screening Facility, 2017):
Hit rate of the full screen: of about 40,000 compounds, about 1,400 (3.5%) were called active.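 Rule for the calls: active = any of four per-well response measures lying three or more SD from its plate-wide compound average, in either direction; inactive = the rest, inconclusive results apart.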 For the sample, actives were picked, then their nearest neighbours and some compounds at random.

Molecular target: Voltage-dependent calcium channel gamma-2 subunit (Mus musculus) + Glutamate receptor 2 (Rattus norvegicus) (UniProt O88602+P19491)
Sequence (O88602 whole entry, looked up): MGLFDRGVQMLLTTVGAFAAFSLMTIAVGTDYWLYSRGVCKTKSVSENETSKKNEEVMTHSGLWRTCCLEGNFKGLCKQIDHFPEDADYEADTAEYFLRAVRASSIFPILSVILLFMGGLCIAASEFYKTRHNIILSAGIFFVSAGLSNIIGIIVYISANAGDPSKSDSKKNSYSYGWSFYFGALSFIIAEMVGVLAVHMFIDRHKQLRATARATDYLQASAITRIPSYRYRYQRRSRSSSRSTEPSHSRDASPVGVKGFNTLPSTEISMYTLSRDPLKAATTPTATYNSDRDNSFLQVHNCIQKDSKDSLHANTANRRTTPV
Sequence (P19491 whole entry, looked up): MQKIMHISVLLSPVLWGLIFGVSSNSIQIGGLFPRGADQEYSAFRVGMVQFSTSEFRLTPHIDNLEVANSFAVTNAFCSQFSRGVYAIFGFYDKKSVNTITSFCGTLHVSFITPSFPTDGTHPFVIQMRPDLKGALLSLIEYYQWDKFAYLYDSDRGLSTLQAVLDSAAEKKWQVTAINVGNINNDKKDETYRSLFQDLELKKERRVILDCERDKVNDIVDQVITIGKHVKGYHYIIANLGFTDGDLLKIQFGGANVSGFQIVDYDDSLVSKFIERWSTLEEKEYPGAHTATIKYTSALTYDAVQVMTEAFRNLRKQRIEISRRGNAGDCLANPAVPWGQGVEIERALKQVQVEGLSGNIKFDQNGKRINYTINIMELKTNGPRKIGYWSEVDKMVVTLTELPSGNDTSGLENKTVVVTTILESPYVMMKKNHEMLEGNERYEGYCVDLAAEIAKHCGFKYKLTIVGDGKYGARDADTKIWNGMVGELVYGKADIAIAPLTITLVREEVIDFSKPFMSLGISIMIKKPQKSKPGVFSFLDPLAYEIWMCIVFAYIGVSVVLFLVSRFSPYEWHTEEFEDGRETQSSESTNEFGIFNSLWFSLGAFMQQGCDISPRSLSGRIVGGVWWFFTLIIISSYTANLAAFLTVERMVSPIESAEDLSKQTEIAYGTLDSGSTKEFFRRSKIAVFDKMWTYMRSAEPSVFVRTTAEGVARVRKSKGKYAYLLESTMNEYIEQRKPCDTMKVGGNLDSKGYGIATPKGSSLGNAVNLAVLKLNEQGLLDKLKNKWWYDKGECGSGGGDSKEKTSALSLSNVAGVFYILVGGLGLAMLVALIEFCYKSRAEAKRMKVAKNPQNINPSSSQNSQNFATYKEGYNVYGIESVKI
Test: modulators of GluA2-stargazin AMPA receptor complexes, primary screen, cell-based, membrane potential dye (AID 1259245)
Settings: HEK293 GluA2+stargazin, membrane potential dye (FDSS), glutamate EC50, at 30 µM, hits were called plate by plate, in both directions; compound max-min signal: compound-alone response (agonism); glutamate slope, % of max: measured here: glutamate response slope, % max

Compound | compound max-min signal | glutamate response, % of max | glutamate slope, % of max [%]
Cn1cnc2cc(OC(=O)c3ccc(=O)[nH]n3)ccc21 | 0.276 | 33% (active) | 52.5
O=C(Nc1cccc(N2CCCS2(=O)=O)c1)c1cccc(F)c1 | 0.0432 | 21.4% (inactive) | 45.7
O=S(=O)(NCC#CCN1CCc2ccccc2C1)c1ccc(Br)cc1 | 0.0488 | 43.9% (inactive) | 66.2
Cn1nnc2c(N(CCc3ccccc3)Cc3ccccc3)ncnc21 | 0.0947 | 34% (inactive) | 57.6
COc1ccc(C(=O)NCCOc2ccc(-c3ccc(F)cc3)nn2)c(OC)c1 | 0.0424 | 40.3% (inactive) | 60.6
COc1ccc(NC(C)=O)cc1NC(=O)c1ccc(=O)[nH]n1 | 0.159 | 38.5% (active) | 57.1
COc1ccc(CNC(=O)N2CCC(c3cccs3)CC2)cc1 | 0.14 | 40.4% (inactive) | 59.7
CCCOc1ccc(N2CCN(C(=O)COc3ccc4ccccc4c3)CC2)nn1 | 0.0411 | 42.7% (inactive) | 61.1
CCc1ccc(NC(=O)Cn2c(=O)c3c(N4CCN(C(C)=O)CC4)ccnc3n(C)c2=O)cc1 | 0.159 | 32.2% (active) | 55.8
COc1ccc(-c2cc3ccc4c(c3oc2=O)CN(C2CCS(=O)(=O)C2)CO4)cc1OC (stereo unspecified) | 0.083 | 20.7% (inactive) | 43.1
Cc1cc(C)c2c(n1)sc1c(=O)n(CC(=O)Nc3ccccc3Br)cnc12 | 0.125 | 47% (inactive) | 70.2
O=C(NC(C(=O)O)C12CC3CC(CC(C3)C1)C2)c1cc([N+](=O)[O-])ccc1Cl (stereo unspecified) | 0.0736 | 35.4% (inactive) | 56.5
CC1CCN(C(=O)C(=O)Nc2c3c(nn2-c2ccc(F)cc2)CSC3)CC1 | 0.0271 | 24.1% (inactive) | 44.2
Cc1c(-c2ccccc2)c(=O)oc2c3c(ccc12)OCN(Cc1cccnc1)C3 | 0.117 | 15.5% (inactive) | 35
CCSc1nnc(-c2ccc(C)cc2)n1-c1ccccc1 | 0.0317 | 0.366% (inactive) | -1.02
O=C(NCCN1CCOC(c2ccccc2)C1)c1c(F)cccc1F (stereo unspecified) | 0.0396 | 14.5% (inactive) | 32.8
COc1ccc(C(CNC(=O)c2cc(C)cc(C)c2)N2CCOCC2)cc1 (stereo unspecified) | 0.0728 | 37.2% (inactive) | 50.1
COC(=O)c1ccc(CSc2cc(N3CCN(c4ccccc4F)CC3)ncn2)o1 | 0.0593 | 58.6% (active) | 59.5
CCCn1c(N2CCC(C(N)=O)CC2)nc2c1c(=O)n(C)c(=O)n2C | 0.0828 | 24.8% (inactive) | 45.3

Compound | compound max-min signal | glutamate response, % of max | glutamate slope, % of max [%]
CCC(C)c1ccccc1OCC(O)CN (stereo unspecified) | 0.0631 | 21.1% (inactive) | 39.8
CCOc1ccccc1C(=O)N1CCN(c2ccc(-c3ccccn3)nn2)CC1 | 0.189 | 31.9% (active) | 43.1
CCOc1ccc(N2CCCn3c2nc2c3c(=O)n(CCN3CCOCC3)c(=O)n2C)cc1 | 0.074 | 10% (inactive) | 27.7
CCOc1ccccc1Nc1nnc(Cc2ccc(OC)cc2)c(=O)[nH]1 | 0.0678 | 46% (inactive) | 67.9
Cc1cc(C)c2c(n1)nn1c(NCC(C)C)cc(C)nc21 | 0.313 | 35.7% (active) | 52.5
CCOC(=O)N1CCc2c(sc(NC(=O)c3ccccc3Cl)c2-c2nc3ccccc3s2)C1 | 0.11 | 43.3% (inactive) | 61.3
Cc1cc([N+](=O)[O-])ccc1NC(=O)C(=O)NCc1ccncc1 | 0.158 | 47.7% (inactive) | 65.6
O=C(Nc1c2c(nn1-c1ccc(F)cc1)CSC2)C(=O)N1CCCCCC1 | 0.071 | 32% (active) | 43.4
CC(=O)NCCn1ncc2c(N3CCOCC3)ncnc21 | 0.0821 | 32.3% (inactive) | 59.3
COC(=O)Cn1c(=O)c2c(nc3n(-c4ccccc4C)c(C)c(C)n23)n(C)c1=O | 0.0754 | 36.6% (inactive) | 56.4
COc1cc(CN2CCN(c3nccn3C)CC2)cc(OC)c1 | 0.0438 | 12.8% (inactive) | 27.6
Cc1cc(C)n(CCNC(=O)/C=C/c2cccs2)n1 | 0.131 | 25.6% (inactive) | 56.8
COc1ccc(Cl)cc1NC(=O)NCC#CCN1CCc2ccccc2C1 | 0.108 | 30.6% (inactive) | 53.9
Cc1ccc(-n2ncc3c(=O)n(CC(=O)N4CCc5ccccc54)cnc32)cc1C | 0.12 | 54.7% (inactive) | 80.7
COC(=O)N1CCC(CNC(=O)c2ccc(F)cc2)CC1 | 0.0851 | 46.6% (inactive) | 66.5
COc1ccc(CCNC(=O)CCc2sc(C)nc2-c2cccs2)cc1 | 0.0606 | 19.1% (inactive) | 37.1
COCC(C)(O)CNC(=O)Cc1cccc(C)c1 (stereo unspecified) | 0.0936 | 4.21% (active) | 14.9
Cn1cccc1C(CNS(=O)(=O)c1ccc(F)cc1)N1CCOCC1 (stereo unspecified) | 0.0736 | 28.1% (inactive) | 55.5
